TEAD-YAP inh: TEAD-YAP interaction inhibition; AID 1259422; HEK-TIYL cells, TEAD-Gal4/YAP UAS-luciferase luminescence; 640,000 tested, 1.4% active; inhibition, % at 9.12 µM; in the data active = inhibition above about 32%;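 note: 0% = median of test compound wells and 100% = reference inhibitor wells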
FBW7 act: activators of human E3 ligase FBW7 | AlphaScreen FBW7–phospho-cyclin E peptide binding, activator screen | normalized activity (activation), % at 26.1 µM | 650,000 tested, 0.13% active | AID 1259310; in the data active = normalized activity above about 1.9%;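 note: purified mutant Fbw7 with reduced substrate affinity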
MITF inh: human MITF inhibition, primary screen; O75030; AlphaScreen MITF homodimerization, bead proximity signal; inhibition, % at 2.6 µM; 650,000 tested, 0.91% active; in the data active = inhibition above about 50%;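 note: 0% = vehicle wells with protein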
GPR151 activ: activators of human GPR151. Q8TDV0. PathHunter beta-arrestin GPR151 cells, luminescence. activation, % at 11.2 µM. 650,000 tested, 1% active. AID 1508602; in the data active = activation above about 4.9%;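 note: 0% = median of compound wells and 100% = cells with positive control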
MITF inh conf: confirmation of human MITF inhibitors; AID 1259372; 4,700 tested, 16% active; shares compounds with MITF inh; AlphaScreen MITF homodimerization, biotin/His-MITF beads; inhibition, % at 2.6 µM;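 active = inhibition above a cutoff derived from the DMSO control wells, cut at about 28% in these data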;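 note: 0% = MITF dimer wells with DMSO only; inhibitors lower the bead chemiluminescence by keeping MITF from dimerizing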
AlphaScreen intf2: counter-screen: compounds optically interfering with AlphaScreen; LysRS AlphaScreen counterscreen, signal interference, triplicate; shares compounds with MITF inh; inhibition, % at 2.6 µM; 4,700 tested, 7.6% active;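 active = inhibition above a cutoff derived from the DMSO control wells, cut at about 30% in these data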
Active calls of the source: *; x = no result given. Shown are actives, neighbours in structure and some others; about 3.5% of the full set was active somewhere.

SMILES	TEAD-YAP inh	FBW7 act	MITF inh	GPR151 activ	MITF inh conf	AlphaScreen intf2
COc1cc(OC)c(CN2CCCC(CO)C2)cc1Br (stereo not given)	5	0	55*	0	1	6
COc1cccc(NC(=O)CSc2nnc(CCc3ccccc3)n2C)c1	9	0	-1	0	x	x
CC(=O)CC(=O)Nc1cccc(Cl)c1	-11	0	10	1	x	x
CCOC(=O)C1CCCN(Cc2cccc(C(F)(F)F)c2)C1 (stereo not given)	-3	0	52*	1	9	11
COC(=O)c1ccc2c(=O)n(Cc3ccc(C(=O)NC4CCCC4)cc3)c(=S)[nH]c2c1	-4	0	-12	0	x	x
COc1cccc(CN2CCN(Cc3ccc4ccccc4c3)CC2)c1OC	-8	0	76*	-1	-3	16
O=C(O)C1CCCCC1c1nc(=S)[nH][nH]1 (stereo not given)	-7	0	3	-1	x	x
CCOC(=O)CSc1nc2ccsc2c(=O)n1-c1ccc(Cl)c(C)c1	-4	1	13	1	x	x
Cc1[nH][nH]c(=O)c1C(c1ccccc1OCc1ccc(Br)cc1)c1c(C)[nH][nH]c1=O	-11	-1	66*	0	46*	7
O=C(c1ccc(S(=O)(=O)N2CCOCC2)cc1)N1CCN(C2CCCC2)CC1	5	0	21	0	x	x
COc1cccc(C(=O)COC(=O)CCCC(=O)Nc2ccc([N+](=O)[O-])cc2)c1	8	0	62*	2	11	14
CCN(C(=O)CN1CCN(C)CC1)c1cccc2ccccc12	2	0	85*	0	-4	-4
Cc1cccc(CNc2nncc(-c3ccc(Cl)cc3)n2)n1	-6	0	2	0	x	x
COc1ccc(OC)c(NC(=O)c2c(NCc3ccc(C)o3)sc3c2CCCC3)c1	4	0	3	3	x	x
COC(=O)c1ccccc1NC(=O)C(C)N(c1cc(C)cc(C)c1)S(C)(=O)=O (stereo not given)	12	0	-4	0	x	x
CC1CC(C)CN(S(=O)(=O)c2ccc(C(=O)Nc3sc4c(c3C(N)=O)CCCCC4)cc2)C1 (stereo not given)	5	0	71*	-1	-5	-4
O=S(=O)(NCc1ccccc1)N1CCCCCC1	3	0	-1	1	x	x
CCCc1c(C(=O)OCC)nnn1-c1nonc1N	5	1	24	-1	x	x
Fc1cccc(F)c1CN1CCN(Cc2ccc3c(c2)OCO3)CC1	3	0	59*	0	-9	-6
COc1ccccc1/C=N/NC(=O)COc1ccc(Cl)cc1Cl	-10	0	-14	-1	x	x
Cc1cc(C)cc(OCCCCn2cncn2)c1	0	0	61*	0	1	5
O=C(N/N=C/c1ccccc1)C(O)C(O)C(=O)N/N=C/c1ccccc1 (stereo not given)	2	1	14	0	x	x
COc1c(C)cc(C(=O)C2CCCN(S(=O)(=O)c3ccsc3)C2)cc1C (stereo not given)	44*	0	3	1	x	x
NC(=O)c1ccccc1NC(=O)c1ccc(Cl)cc1	-53	0	4	-1	x	x
COc1cc(CN2CCN(C3CCCCC3)CC2)cc(OC)c1O	-8	0	65*	-1	8	29
SMILES	TEAD-YAP inh	FBW7 act	MITF inh	GPR151 activ	MITF inh conf	AlphaScreen intf2
CN1CCC(N(C)Cc2cccc(F)c2)CC1	-4	0	59*	0	-1	3
COc1ccc(Cc2n[nH]c(=S)n2-c2ccccc2)cc1	3	0	13	2	x	x
O=C(Nc1nnc(-c2ccccc2Cl)s1)c1ccccc1	-4	0	-5	-1	x	x
CCN(C(=O)c1cccc(N)c1)c1c(C)n(C)n(-c2ccccc2)c1=O	8	0	28	0	x	x
CCN(CCN(C)C)Cc1cccc(Cl)c1Cl	4	0	75*	-1	-4	0
CCCN(CCC)C(=O)c1c(NC(C)=O)sc2c1CCCCC2	-10	0	65*	2	63*	38*
CCOC(=O)N1CCN(c2c(NC3CCCCC3)c(=O)c2=O)CC1	1	0	10	0	x	x
COc1ccc(NC(=O)/C=C/c2ccc([N+](=O)[O-])cc2)c(OC)c1	2	0	-10	1	x	x
Cc1nc2c(C(=O)NC3CCCC3)cnn2c(C)c1Cc1ccc(F)cc1	-5	0	-10	1	x	x
